# Laboratory results from the OligoGym collection.
# Target: SEMA6D
# Assay: pooled miR-30 sensor sort-seq; sequence = guide strand
# Settings: shRNA
# Also: reference of the scale not given here.
row,Sequence,sensor-assay potency score (higher = more potent)
1,TTTAGGAGAATCAATATTCTGT,-0.109
2,TTGAATAGTGATAGTCGACAGT,-0.481
3,TTTCTTTCCTTGAAGCTCCATG,-0.704

# Target: SENP1
# Assay: as above
# Settings: shRNA
row,Sequence,sensor-assay potency score (higher = more potent)
1,TTGAACTGTCTCTTCTGCTGTA,0.936
2,TTCACTGAGAACTTCATCCTGA,0.885
3,TTGATTGGTCTGTCTTTGGTAA,-0.497
4,TTATCTGAGTAATAGCTTGGAT,0.0199
5,TGTACTAACATGTCGCCTCTGA,0.2
6,AACAGTAACAGGAATCTCCTTT,-0.105
7,TAGAGTTTGAATATCTTTGCGT,0.243
8,TACTGGAACTAAGACATCGAGA,-0.808
9,TATCAGTTAATTTATGACCTTT,0.136
10,TATTGCAAGAGTATTCTGCAGG,-0.448
11,TAATAGGTAATATTCTTCTTTC,-0.79
12,TTTACTTCGCTCCATCAGCATA,-1.5

# Target: SERPINB7
# Assay: as above
# Settings: shRNA
row,Sequence,sensor-assay potency score (higher = more potent)
1,TAAGATTTGTGCATCATCCTTG,1.22
2,TTCTCTATCTTGAACTGAGGAA,-0.416
3,TAATATTACGTCTAGTGTCTTC,-0.265
4,TTCTTCTCTATCTTGAACTGAG,-0.146
5,TTCTACAATATTACTTCCTGTG,-0.132
6,TTTTCTACAATATTACTTCCTG,0.325
7,TAGAAGAGTTTCCATATCCTGA,0.0524
8,ATTTCCTTGATTGTCATCCATC,-1.25
9,TTCATAATTCTTCTCTATCTTG,-0.438
10,TTGATTGTCATCCATCTCTCTG,-0.525
11,TACTTAGAGGTCATTCGCCTTG,-0.685

# Target: SERPINE2
# Assay: as above
# Settings: shRNA
row,Sequence,sensor-assay potency score (higher = more potent)
1,TATTTTTGCAAAATTTGCCTTT,-0.263
2,TACAGTGTTCCAGCCATCCTGC,-0.935
3,TTAATATTTTACCAACTCCATT,-1.64
4,TTGTCAATCATATCCCTGGTTT,-0.515
5,ATTCTTAACAAACACGGCGTTA,-0.703
6,TTGATGAATCAAACATGTCAGT,-0.681
7,TTTAACAGAACTATGAAAGATG,-0.755
8,TATTTTAGTGAATACATGCATT,-0.736
9,TACAGCTGTGAACTTGGGCAGG,-0.9
10,TTCCTCAGTACAGTGTTCCAGC,-0.117
11,TTGTGCTACAGCTGTGAACTTG,-0.393
12,AACAGAAACACTTGCATCGAGT,-0.757
